# Active and inactive are the calls of the source.
# Legend:
# [1] = tested on: Human papillomavirus type 1a protein E7 (residues 44-93); experiment: HPV1a E7 fragment binders on microarrays, primary screen, biochemical, small-molecule microarray, residues 44-93, 635 nm fluorescence (AID 1108); conditions: small-molecule microarray binding, fluorescence 635 nm; higher = more signal;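 also: E7 fragment applied at 1 µg/mL in TBST for 1 h at 4 C; score combines spot fluorescence with its signal to noise ratio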
# [2] = modulators of HCV replicon luciferase signal, primary screen, HCV replication inhibitor project, Huh7 cells, luciferase reporter (AID 1109); conditions: 48 h, higher = more signal;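 also: huh7 hepatoma cells harbouring a luciferase neomycin HCV replicon reporter; luciferase luminescence as measure of HCV replicon replication; test concentration not given here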
# [3] = biological target: Left-right determination factor 2 (Homo sapiens) (UniProt O00292); experiment: LEFTY2 binders on small-molecule microarrays, primary screen, biochemical, small-molecule microarray, 635 nm fluorescence scan (AID 1110); conditions: LEFTY2 binding, higher = more signal
# [4] = biological target: Calmodulin-1 (Homo sapiens) (UniProt P0DP23); experiment: CALM1 binders on microarrays, EGTA buffer, profiling panel, biochemical, small-molecule microarray, Cy5-labelled CALM1 (AID 1111); conditions: Cy5-CALM1 binding fluorescence, higher = more signal;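 also: labelled calmodulin applied in Tris saline Tween buffer holding calcium plus EGTA and DTT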
# [5] = biological target: Calmodulin-1 (Homo sapiens) (UniProt P0DP23); experiment: calcium-bound CALM1 binders on microarrays, profiling panel, artefact control for SMM control-protein annotation, biochemical, small-molecule microarray, Cy5-labelled CALM1, plus calcium (AID 1112); conditions: Cy5-CALM1 binding fluorescence, higher = more signal;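 also: score merges spot fluorescence with signal to noise from triplicate slides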
# [6] = small-molecule microarray binders of probe aWnt5a, primary screen, biochemical, biotinylated probe, 635/667 nm fluorescence (AID 1113); conditions: higher = more signal;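 also: score merges 667 nm fluorescence intensity with signal-to-noise per printed feature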
# [7] = small-molecule microarray binders of probe aShh, primary screen, biochemical, biotinylated probe, 635/667 nm fluorescence (AID 1114); conditions: higher = more signal;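 also: probe is biotin-labelled aShh protein from a stem cell growth factor screen; measures binding of labelled protein to compounds printed on the slide; score merges feature fluorescence at 667 nm with signal-to-noise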
# [8] = small-molecule microarray binders of probe aNog, primary screen, biochemical, biotinylated probe, 635/667 nm fluorescence (AID 1115); conditions: higher = more signal;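 also: probe is biotinylated aNog protein used at 0.15 µg/mL for 1 h at 4 C; z-score combines 667 nm fluorescence of each spot with its signal to noise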
# [9] = biological target: Torsin-1A-interacting protein 1 (Homo sapiens) (UniProt Q5JTV8); experiment: LAP1 binders from COS7 cell lysate, primary screen, small-molecule microarray, 635/667 nm fluorescence (AID 1116); conditions: COS7-hLAP1 lysate binding, 635 nm fluorescence, higher = more signal
# [10] = biological target: Alpha-bungarotoxin (Bungarus multicinctus) (UniProt P60615); experiment: alpha-bungarotoxin binders on microarray, profiling panel, artefact control for SMM control protein annotation, biochemical, small-molecule microarray, Alexa647 label, 635/667 nm fluorescence (AID 1117); conditions: alpha-BTX-A647 binding fluorescence, higher = more signal
# Albumin (Bos taurus) = Albumin (Bos taurus) (UniProt P02769); experiment: bovine serum albumin binders on microarray, profiling panel, artefact control for SMM control protein annotation, biochemical, small-molecule microarray, Alexa647 label, 635/667 nm fluorescence (AID 1118); conditions: BSA-A647 binding, fluorescence 635 nm, higher = more signal;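 also: score merges 667 nm emission intensity and signal-to-noise per printed compound spot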
# [11] = small-molecule microarray binders of probe aXIP, primary screen, biochemical, NeuroSMM set, 635/667 nm fluorescence (AID 1119); conditions: higher = more signal, called active from +8 up or from −8 down;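 also: probe is the protein aXip251-270 applied at 1 µg/mL to compound-printed slides; binding of probe to printed compounds measured as 667 nm fluorescence plus signal to noise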
# [12] = small-molecule binders of probe aNOTCH3, primary screen, biochemical, small-molecule microarray, 635/667 nm fluorescence (AID 1120); conditions: higher = more signal;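 also: probe is a biotin-tagged antibody raised against NOTCH3 rather than NOTCH3 protein; score merges spot fluorescence near 667 nm with spot signal to noise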
# [13] = small-molecule binders of probe aNOTCH2, primary screen, biochemical, small-molecule microarray, 635/667 nm fluorescence (AID 1121); conditions: higher = more signal;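 also: score merges feature fluorescence read at 667 nm with its signal to noise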
# [14] = biological target: Carbonic anhydrase 2 (Homo sapiens) (UniProt P00918); experiment: CAII small-molecule binders, profiling panel, biochemical, small-molecule microarray, Alexa647-labelled CAII (AID 1122); conditions: CAII-A647 binding fluorescence, higher = more signal
# [15] = COS7 lysate on small-molecule microarray, probe aHis, 635 nm (AID 1123); conditions: COS7 cell lysate, fluorescence, higher = more signal;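 also: z-score combines 667nm fluorescence intensity with signal-to-noise per printed compound spot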
# [16] = compound binding in COS7 lysate, probe aLAP1, primary screen, cell lysate, small-molecule microarray (AID 1124); conditions: probe aLAP1, fluorescence, higher = more signal;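 also: lysate comes from COS7 cells expressing LAP1 and is applied at 0.3 µg/mL; score merges spot fluorescence near 667 nm with signal-to-noise over triplicate slides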
# Sam68 (KHDRBS1) = experiment: Sam68 small-molecule binders, primary screen, biochemical, small-molecule microarray, 635 nm fluorescence (AID 1125); conditions: small-molecule microarray binding, higher = more signal;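 also: score merges 667 nm channel intensity with signal to noise over triplicate slides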
# [17] = tested on: Chordin-like protein 2 (CHRDL2); experiment: CHRDL2 small-molecule binders, primary screen, biochemical, small-molecule microarray, 635 nm fluorescence (AID 1126); conditions: small-molecule microarray binding, fluorescence 635 nm; higher = more signal;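 also: printed compound slides probed with Chrdl2 protein at 4 µg/mL for 1 h at 4 C; score merges 667 nm emission intensity with signal to noise over three replicate slides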
# [18] = biological target: Concanavalin-A (Canavalia ensiformis) (UniProt P02866); experiment: ConA small-molecule binders, primary screen, artefact control for SMM control protein annotation, biochemical, small-molecule microarray, Alexa647 label, 635 nm (AID 1127); conditions: ConA-A647 binding fluorescence, higher = more signal;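 also: z combines 667 nm emission intensity with signal-to-noise across three replicate slides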
# Concanavalin-A (Canavalia ensiformis), sequence (P02866 whole entry, looked up): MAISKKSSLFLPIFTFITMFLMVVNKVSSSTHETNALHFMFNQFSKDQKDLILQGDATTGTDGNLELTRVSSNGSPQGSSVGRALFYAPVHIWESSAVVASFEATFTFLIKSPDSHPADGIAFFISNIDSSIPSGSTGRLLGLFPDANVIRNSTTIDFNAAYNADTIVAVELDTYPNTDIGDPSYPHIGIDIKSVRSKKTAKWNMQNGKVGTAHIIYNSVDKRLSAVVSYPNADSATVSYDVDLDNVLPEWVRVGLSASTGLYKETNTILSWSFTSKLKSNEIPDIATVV
# Alpha-bungarotoxin (Bungarus multicinctus), sequence (P60615 whole entry, looked up): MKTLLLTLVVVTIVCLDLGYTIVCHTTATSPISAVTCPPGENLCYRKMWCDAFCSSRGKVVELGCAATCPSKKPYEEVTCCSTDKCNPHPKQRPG
# Torsin-1A-interacting protein 1 (Homo sapiens), sequence (Q5JTV8 whole entry, looked up): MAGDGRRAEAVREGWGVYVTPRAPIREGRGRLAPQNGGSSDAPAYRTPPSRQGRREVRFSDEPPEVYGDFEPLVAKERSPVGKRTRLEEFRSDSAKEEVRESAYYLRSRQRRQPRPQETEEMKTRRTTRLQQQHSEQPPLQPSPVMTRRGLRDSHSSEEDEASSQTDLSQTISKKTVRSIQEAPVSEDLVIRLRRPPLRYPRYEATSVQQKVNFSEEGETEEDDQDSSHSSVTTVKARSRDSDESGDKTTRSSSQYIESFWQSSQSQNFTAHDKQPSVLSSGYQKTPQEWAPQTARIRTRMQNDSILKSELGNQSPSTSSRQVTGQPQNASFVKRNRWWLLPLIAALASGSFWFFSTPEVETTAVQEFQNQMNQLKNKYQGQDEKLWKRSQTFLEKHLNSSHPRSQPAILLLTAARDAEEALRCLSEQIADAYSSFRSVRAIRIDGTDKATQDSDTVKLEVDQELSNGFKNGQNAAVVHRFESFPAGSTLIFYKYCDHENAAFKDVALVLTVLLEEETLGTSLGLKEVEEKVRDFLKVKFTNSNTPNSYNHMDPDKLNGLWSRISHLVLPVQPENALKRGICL
# Albumin (Bos taurus), sequence (P02769 whole entry, looked up): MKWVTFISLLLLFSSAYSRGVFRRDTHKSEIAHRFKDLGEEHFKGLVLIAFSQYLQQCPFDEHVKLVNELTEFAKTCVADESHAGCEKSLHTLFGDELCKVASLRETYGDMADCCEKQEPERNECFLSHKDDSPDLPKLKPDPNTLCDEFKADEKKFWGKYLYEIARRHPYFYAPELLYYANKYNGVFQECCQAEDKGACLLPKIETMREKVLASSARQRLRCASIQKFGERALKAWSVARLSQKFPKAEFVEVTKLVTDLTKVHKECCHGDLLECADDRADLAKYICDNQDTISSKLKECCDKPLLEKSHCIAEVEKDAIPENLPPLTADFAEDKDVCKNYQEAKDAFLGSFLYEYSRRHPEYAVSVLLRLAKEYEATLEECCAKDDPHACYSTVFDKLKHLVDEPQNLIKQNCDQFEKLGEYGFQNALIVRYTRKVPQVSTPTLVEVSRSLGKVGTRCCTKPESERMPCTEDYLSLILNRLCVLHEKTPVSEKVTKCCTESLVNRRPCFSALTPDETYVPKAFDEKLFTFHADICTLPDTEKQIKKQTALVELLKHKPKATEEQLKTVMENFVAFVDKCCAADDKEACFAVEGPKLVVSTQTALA
# Left-right determination factor 2 (Homo sapiens), sequence (O00292 whole entry, looked up): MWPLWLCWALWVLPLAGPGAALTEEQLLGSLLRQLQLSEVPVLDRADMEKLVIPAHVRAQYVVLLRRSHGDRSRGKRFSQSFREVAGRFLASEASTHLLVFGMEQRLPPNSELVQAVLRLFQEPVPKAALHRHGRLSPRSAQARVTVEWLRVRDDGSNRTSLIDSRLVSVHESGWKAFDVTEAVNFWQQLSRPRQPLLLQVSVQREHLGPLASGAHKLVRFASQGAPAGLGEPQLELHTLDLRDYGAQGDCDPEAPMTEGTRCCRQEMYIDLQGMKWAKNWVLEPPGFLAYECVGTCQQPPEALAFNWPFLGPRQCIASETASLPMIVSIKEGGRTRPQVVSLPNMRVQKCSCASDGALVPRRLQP
Compound,composite z-score [1],z-score [2],composite z-score [3],composite z-score [4],composite z-score [5],composite z-score [6],composite z-score [7],composite z-score [8],composite z-score [9],composite z-score [10],composite z-score (Albumin (Bos taurus)),composite Z-score [11],composite z-score [12],composite z-score [13],composite z-score [14],composite z-score [15],composite z-score [16],composite z-score (Sam68 (KHDRBS1)),composite z-score [17],composite z-score [18]
CN1C(=O)C2C(C1=O)C1C=C(CCCO)C2C(C2CC2)N1Cc1cccc(OC(F)(F)F)c1 (stereo not given),1.4,-1.4,-0.306,0.807,0.951,-0.0944,-0.0709,-0.0964,1.56,0.786,1.04,0.35 (inactive),0.0934,-0.023,0.911,2.55,0.956,1.3,-0.535,0.983
Cc1ccc(S[C@]2(C(=O)NCCCN(C)C)CC(=O)N(C3Cc4ccccc4C3)[C@@H]2c2ccc(CO)cc2I)cc1,0.257,-2.83,-1.11,0.0811,-0.358,0.0792,0.207,-0.291,0.157,0.651,0.827,0.42 (inactive),-0.0569,-0.18,0.715,0.83,-0.312,0.125,-0.745,0.441
NC(=O)NCC#Cc1ccc2c(c1)[C@]1(C(=O)N2)[C@H](c2ccc(OCCO)cc2)N2[C@H](c3ccccc3)[C@H](c3ccccc3)OC(=O)[C@H]2[C@@H]1C(=O)NC[C@H](O)c1ccccc1,1.01,-1.27,-0.375,0.0317,-0.194,-0.0572,-0.367,-0.559,0.727,0.502,0.335,0.691 (inactive),0.0237,-0.147,0.428,0.485,-0.146,-0.449,0.0046,1.03
COCCOC(=O)N1C(=O)[C@@]2(c3cc(C#CC4(O)CCCCCC4)ccc31)[C@H](c1ccc(O)cc1)N1[C@H](c3ccccc3)[C@H](c3ccccc3)OC(=O)[C@H]1[C@@H]2C(=O)N1CCCCCCC1,-0.622,-1.05,0.298,-0.39,-0.631,0.0742,0.0907,2.25,1.88,0.88,0.304,-0.0498 (inactive),0.295,-0.123,0.267,1.33,0.855,1.24,0.33,0.423
COc1cc(CO)cc(I)c1O[C@H]1C=C(C(=O)NCCO)C[C@@H](NC2CCCCCC2)[C@@H]1O,1.15,-4.13,0.867,0.475,-0.572,-0.129,-0.0769,-0.0345,0.484,0.0323,0.441,-0.228 (inactive),0.106,-0.161,0.579,-0.103,0.993,1.33,0.714,0.747
CN1C(=O)[C@@H]2[C@@H](CC(COc3ccccc3)=C3[C@@H](CCc4ccccc4)OB(O)C[C@@H]32)C1=O,-0.0599,-0.595,-0.194,0.0212,0.662,-0.156,0.691,-0.0172,0.0197,1.4,-0.062,0.581 (inactive),0.135,-0.0073,0.229,0.71,0.809,0.31,-0.102,-0.0514
CC(C)C[C@@H]1NC(=O)[C@@H]2C[C@H](C(=O)NCCCCCCNC(=O)CS)[C@H](c3cccc(OCCO)c3)N2C1=O,1.47,-0.319,0.622,1.03,0.264,0.0375,0.0611,-0.0172,1.06,2.02,-0.256,0.491 (inactive),0.248,-0.123,0.228,1.94,0.252,1.29,1.36,0.862
CC(C)=CCCC=C(C)C(O)C1C=CC2C(=O)N(c3ccccc3)C(=O)C2N1Nc1ccc(C#N)cc1 (stereo not given),1.4,-1.96,-0.111,1.46,-0.175,-0.0459,-0.0769,-0.468,0.217,0.82,0.976,-0.213 (inactive),0.518,-0.157,0.596,2.34,1.54,1.03,0.173,1.11
CN(C)CCCCNC(=O)[C@H]1C[C@H]2C(=O)NCC(=O)N2[C@H]1c1ccc(O)cc1,-0.392,0.143,-0.735,-0.608,0.577,-0.145,-0.501,-0.248,-0.38,0.52,-0.411,0.312 (inactive),-0.368,-0.13,0.712,0.0967,-0.537,-0.714,0.367,0.342
CC(C)(C)N1CC=CC23O[C@@H]4C=CCCOC(=O)C4[C@H]2C(=O)N(CCCCCCO)[C@@H]3C1=O (stereo not given in full),0.315,0.0358,-0.807,-0.338,0.195,-0.167,-0.352,-0.0207,0.348,1.07,-0.188,-0.192 (inactive),-0.0716,-0.124,0.834,-0.0431,0.0582,0.28,-1.29,-0.202

# From PubChem BioAssay
